# In PubChem BioAssay (EPA / NIEHS):
# Activity calls are given as the source filed them. How the source made its calls: active means hit-call score of the fitted dose curve at least 0.9, where 1 is the maximum; inactive means score below 0.9.
# Tests used:
# Details in all cases: mRNA level, 48 h; actives raise or lower the signal
# [1] = read-out: MicroRNA 122 (MIR122), gene 406906; assay: LTEA_HepaRG_MIR122: Life Technologies and Expression Analysis (LTEA) Assay for MicroRNA 122 (MIR122) using HepaRG (AID 2283516); further: the transcript read is the microRNA miR-122
# In short: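 Differentiated human HepaRG cells in serum-free induction medium exposed 48 h to 8 half-log concentrations from 100 uM in 0.5% DMSO, duplicate. MIR122 quantified by Fluidigm TaqMan qRT-PCR, normalised to ACTB, GAPDH, POLR2A; fold change fitted bidirectionally versus DMSO.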
# [2] = read-out: matrix metalloproteinase-10 (MMP10), MMP10 (gene 4319); assay: LTEA_HepaRG_MMP10: Life Technologies and Expression Analysis (LTEA) Assay for matrix metalloproteinase-10 (MMP10) using HepaRG (AID 2283517)
# In short: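 HepaRG, collagen I, ~100,000 cells/well; serum-free induction medium; 48 h exposure, duplicate, 8-pt half-log to 100 uM, 0.5% DMSO. Readout: TaqMan qRT-PCR, normalized to ACTB/GAPDH/POLR2A; bidirectional fit vs DMSO.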
# [3] = read-out: MYC, MYC (gene 4609); assay: LTEA_HepaRG_MYC: Life Technologies and Expression Analysis (LTEA) Assay for MYC using HepaRG (AID 2283518)
# In short: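 Differentiated HepaRG cells exposed 48 h in serum-free induction medium to 8 concentrations (top 100 uM, half-log steps; 0.5% DMSO), duplicate. MYC mRNA measured by Fluidigm qRT-PCR, normalized to ACTB, GAPDH, POLR2A; bidirectional fit versus DMSO.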
# [4] = read-out: matrix metalloproteinase-3 (MMP3), MMP3 (gene 4314); assay: LTEA_HepaRG_MMP3: Life Technologies and Expression Analysis (LTEA) Assay for matrix metalloproteinase-3 (MMP3) using HepaRG (AID 2283519)
# In short: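 Differentiated human HepaRG cells, plated 48 h on collagen I, were exposed in duplicate for 48 h in serum-free induction medium to eight half-log concentrations up to 100 uM in 0.5% DMSO. MMP3 mRNA was quantified by TaqMan qRT-PCR, normalised to ACTB, GAPDH and POLR2A.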
# [5] = read-out: Paternally Expressed 10 (PEG10), PEG10 (gene 23089); assay: LTEA_HepaRG_PEG10: Life Technologies and Expression Analysis (LTEA) Assay for Paternally Expressed 10 (PEG10) using HepaRG (AID 2283520)
# In short: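 Differentiated HepaRG cells exposed 48 h in serum-free induction medium to eight half-log concentrations topping at 100 uM, 0.5% DMSO, in duplicate. PEG10 mRNA quantified by TaqMan qRT-PCR, normalized to ACTB, GAPDH and POLR2A; bidirectional fit versus DMSO.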
# [6] = read-out: Protein phosphatase 2A (PPP2R4), PTPA (gene 5524); assay: LTEA_HepaRG_PPP2R4: Life Technologies and Expression Analysis (LTEA) Assay for Protein phosphatase 2A (PPP2R4) using HepaRG (AID 2283522)
# In short: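 Differentiated human HepaRG cells in serum-free induction medium were exposed 48 h to 8 concentrations (top 100 µM, half-log steps, duplicate) in 0.5% DMSO. PPP2R4 mRNA was measured by TaqMan qRT-PCR, normalised to ACTB, GAPDH and POLR2A, and fitted bidirectionally versus DMSO.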
# [7] = read-out: Phosphatase and tensin (PTEN), PTEN (gene 5728); assay: LTEA_HepaRG_PTEN: Life Technologies and Expression Analysis (LTEA) Assay for Phosphatase and tensin (PTEN) using HepaRG (AID 2283523)
# In short: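 Differentiated human HepaRG cells, plated 48 h then switched to serum-free induction medium, were exposed in duplicate for 48 h to eight half-log concentrations up to 100 uM in 0.5% DMSO. PTEN mRNA measured by TaqMan qRT-PCR, normalized to ACTB/GAPDH/POLR2A, bidirectional fit versus DMSO.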
# [8] = read-out: solute carrier (SLC22A1), SLC22A1 (gene 6580); assay: LTEA_HepaRG_SLC22A1: Life Technologies and Expression Analysis (LTEA) Assay for solute carrier (SLC22A1) using HepaRG (AID 2283524)
# In short: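 Human HepaRG cells were plated 48 h, switched to serum-free induction medium, then exposed in duplicate for 48 h to 8-point half-log series from 100 uM in 0.5% DMSO. SLC22A1 mRNA measured by qRT-PCR, normalized to ACTB/GAPDH/POLR2A, fitted bidirectionally versus DMSO.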
# [9] = read-out: Pyruvate Dehydrogenase Kinase 4 (PDK4), PDK4 (gene 5166); assay: LTEA_HepaRG_PDK4: Life Technologies and Expression Analysis (LTEA) Assay for Pyruvate Dehydrogenase Kinase 4 (PDK4) using HepaRG (AID 2283525)
# In short: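 Differentiated human HepaRG cells, pre-cultured 48 h, were exposed in duplicate for 48 h in serum-free induction medium to eight half-log concentrations up to 100 uM in 0.5% DMSO. PDK4 mRNA was quantified by qRT-PCR, normalized to ACTB, GAPDH and POLR2A, bidirectional fitting versus DMSO.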
# [10] = read-out: NAD(P)H dehydrogenase [quinone] 1 (NQO1), NQO1 (gene 1728); assay: LTEA_HepaRG_NQO1: Life Technologies and Expression Analysis (LTEA) Assay for NAD(P)H dehydrogenase [quinone] 1 (NQO1) using HepaRG (AID 2283526)
# In short: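 Differentiated human HepaRG cells in serum-free induction medium, dosed in duplicate for 48 h at 8 half-log concentrations up to 100 uM in 0.5% DMSO. NQO1 mRNA by qRT-PCR normalized to ACTB, GAPDH, POLR2A; bidirectional fit versus DMSO baseline.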
# [11] = read-out: Nuclear factor erythroid 2-related factor 2 (Homo sapiens) (UniProt Q16236); assay: LTEA_HepaRG_NFE2L2: Life Technologies and Expression Analysis (LTEA) Assay for Nuclear factor erythroid 2-related factor 2 (NFE2L2) Transcription Factor using HepaRG (AID 2283527);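 further: TaqMan qRT-PCR transcript level normalised to ACTB GAPDH and POLR2A housekeeping genes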
# In short: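 Differentiated human HepaRG cells in serum-free induction medium were exposed for 48 h to eight concentrations (top 100 uM, half-log dilutions, 0.5% DMSO), in duplicate. NFE2L2 mRNA was quantified by TaqMan qRT-PCR, normalized to ACTB, GAPDH and POLR2A, with bidirectional fitting versus DMSO.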
# [12] = read-out: succinate dehydrogenase complex iron sulfur subunit B (SDHB), SDHB (gene 6390); assay: LTEA_HepaRG_SDHB: Life Technologies and Expression Analysis (LTEA) Assay for succinate dehydrogenase complex iron sulfur subunit B (SDHB) using HepaRG (AID 2283528)
# In short: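 HepaRG cells (~100,000/well, plated 48 h) exposed in duplicate for 48 h in serum-free induction medium to 8-point half-log series from 100 uM in 0.5% DMSO; mRNA by qRT-PCR normalised to ACTB, GAPDH, POLR2A; bidirectional fit versus DMSO.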
# [13] = read-out: Signal transducer and activator of transcription 3 (Homo sapiens) (UniProt P40763); assay: LTEA_HepaRG_STAT3: Life Technologies and Expression Analysis (LTEA) Assay for Signal transducer and activator of transcription (STAT3) using HepaRG (AID 2283529)
# In short: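 Differentiated human HepaRG cells in serum-free induction medium were exposed in duplicate for 48 h to eight half-log concentrations up to 100 uM in 0.5% DMSO. STAT3 mRNA was quantified by TaqMan qRT-PCR, normalized to ACTB, GAPDH and POLR2A, and fitted bidirectionally against DMSO.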
# [14] = read-out: solute carrier (SLCO1B1), SLCO1B1 (gene 10599); assay: LTEA_HepaRG_SLCO1B1: Life Technologies and Expression Analysis (LTEA) Assay for solute carrier (SLCO1B1) using HepaRG (AID 2283530)
# In short: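 Differentiated human HepaRG cells were exposed for 48 h in serum-free induction medium to eight half-log concentrations, top 100 uM, in 0.5% DMSO. SLCO1B1 mRNA was measured by qRT-PCR, normalized to ACTB, GAPDH and POLR2A, and fitted bidirectionally against DMSO.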
# [15] = read-out: sulfotransferase 2A1 (SULT2A1), SULT2A1 (gene 6822); assay: LTEA_HepaRG_SULT2A1: Life Technologies and Expression Analysis (LTEA) Assay for sulfotransferase 2A1 (SULT2A1) using HepaRG (AID 2283531)
# In short: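 HepaRG human liver cells, 48 h exposure in serum-free induction medium to 8 half-log concentrations topping at 100 µM (0.5% DMSO), duplicate wells. SULT2A1 mRNA measured by TaqMan qRT-PCR, normalized to ACTB/GAPDH/POLR2A; bidirectional fit against DMSO.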
# [16] = read-out: Transforming Growth Factor (TGFA), TGFA (gene 7039); assay: LTEA_HepaRG_TGFA: Life Technologies and Expression Analysis (LTEA) Assay for Transforming Growth Factor (TGFA) using HepaRG (AID 2283532)
# In short: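 Differentiated human HepaRG cells, plated 48 h then switched to serum-free induction medium, were exposed in duplicate for 48 h to 8-point half-log series from 100 uM in 0.5% DMSO. TGFA mRNA measured by qRT-PCR, normalized to ACTB/GAPDH/POLR2A, bidirectional fit versus DMSO.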
# [17] = read-out: Transforming Growth Factor (TGFB1), TGFB1 (gene 7040); assay: LTEA_HepaRG_TGFB1: Life Technologies and Expression Analysis (LTEA) Assay for Transforming Growth Factor (TGFB1) Transporter using HepaRG (AID 2283533)
# In short: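 Differentiated HepaRG cells exposed 48 hr in serum-free induction medium to eight half-log concentrations up to 100 uM (0.5% DMSO), duplicate; TGFB1 mRNA by TaqMan qRT-PCR normalised to ACTB, GAPDH, POLR2A; bidirectional fit against DMSO.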
# [18] = read-out: TIMP1, TIMP1 (gene 7076); assay: LTEA_HepaRG_TIMP1: Life Technologies and Expression Analysis (LTEA) Assay for TIMP1 using HepaRG (AID 2283534);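 further: TaqMan qRT-PCR signal normalized to ACTB GAPDH and POLR2A housekeeping genes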
# In short: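 Differentiated HepaRG cells exposed 48 h in serum-free induction medium, duplicates, eight half-log concentrations from 100 uM in 0.5% DMSO. TIMP1 mRNA by qRT-PCR normalized to ACTB, GAPDH, POLR2A; bidirectional fitting against DMSO.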
# [19] = read-out: Tumor necrosis factor receptor 1 (TNFRSF1A), TNFRSF1A (gene 7132); assay: LTEA_HepaRG_TNFRSF1A: Life Technologies and Expression Analysis (LTEA) Assay for Tumor necrosis factor receptor 1 (TNFRSF1A) using HepaRG (AID 2283535)
# In short: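 Differentiated HepaRG cells in serum-free induction medium, exposed 48 h in duplicate to 8 half-log concentrations up to 100 uM in 0.5% DMSO. TNFRSF1A mRNA by Fluidigm TaqMan qRT-PCR, normalized to ACTB, GAPDH, POLR2A; bidirectional fit.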
# [20] = read-out: Nuclear factor NF-kappa-B p105 subunit (Homo sapiens) (UniProt P19838); assay: LTEA_HepaRG_NFKB1: Life Technologies and Expression Analysis (LTEA) Assay for Nuclear Factor Kappa B Subunit 1 (NFKB1) using HepaRG (AID 2283521);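 further: TaqMan qRT-PCR transcript normalised to ACTB GAPDH and POLR2A housekeeping genes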
# In short: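 Differentiated human HepaRG cells in serum-free induction medium with 0.5% DMSO were exposed for 48 h to eight half-log concentrations, top 100 uM, in duplicate. NFKB1 mRNA measured by Fluidigm TaqMan qRT-PCR, normalised to ACTB, GAPDH and POLR2A; bidirectional fit versus DMSO.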
# Chain of Nuclear factor NF-kappa-B p105 subunit (Homo sapiens) (P19838 whole entry, looked up): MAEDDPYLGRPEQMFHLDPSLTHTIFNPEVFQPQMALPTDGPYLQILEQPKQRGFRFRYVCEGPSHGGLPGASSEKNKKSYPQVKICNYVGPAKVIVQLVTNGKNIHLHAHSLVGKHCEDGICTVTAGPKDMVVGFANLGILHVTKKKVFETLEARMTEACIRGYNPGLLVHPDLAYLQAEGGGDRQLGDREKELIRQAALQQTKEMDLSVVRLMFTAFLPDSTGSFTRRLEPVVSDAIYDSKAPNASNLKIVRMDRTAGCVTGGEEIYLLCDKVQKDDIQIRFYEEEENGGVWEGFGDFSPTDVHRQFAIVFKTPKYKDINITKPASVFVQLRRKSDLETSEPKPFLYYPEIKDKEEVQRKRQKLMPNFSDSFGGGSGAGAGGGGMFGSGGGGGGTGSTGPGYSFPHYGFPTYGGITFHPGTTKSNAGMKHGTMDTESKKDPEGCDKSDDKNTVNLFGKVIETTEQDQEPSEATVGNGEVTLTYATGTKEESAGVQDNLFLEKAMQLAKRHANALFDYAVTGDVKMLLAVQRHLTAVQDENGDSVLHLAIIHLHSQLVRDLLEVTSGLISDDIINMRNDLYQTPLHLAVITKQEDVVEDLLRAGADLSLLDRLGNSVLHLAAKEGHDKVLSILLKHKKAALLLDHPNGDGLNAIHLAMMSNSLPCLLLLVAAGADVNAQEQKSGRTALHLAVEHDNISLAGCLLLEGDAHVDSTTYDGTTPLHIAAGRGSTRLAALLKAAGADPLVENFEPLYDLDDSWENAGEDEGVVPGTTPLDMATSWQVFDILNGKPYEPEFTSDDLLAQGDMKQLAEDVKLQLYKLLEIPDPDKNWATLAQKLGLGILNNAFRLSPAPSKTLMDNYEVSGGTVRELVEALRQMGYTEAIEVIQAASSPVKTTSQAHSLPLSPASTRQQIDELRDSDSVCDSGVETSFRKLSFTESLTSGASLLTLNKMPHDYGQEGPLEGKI
# Chain of Nuclear factor erythroid 2-related factor 2 (Homo sapiens) (Q16236 whole entry, looked up): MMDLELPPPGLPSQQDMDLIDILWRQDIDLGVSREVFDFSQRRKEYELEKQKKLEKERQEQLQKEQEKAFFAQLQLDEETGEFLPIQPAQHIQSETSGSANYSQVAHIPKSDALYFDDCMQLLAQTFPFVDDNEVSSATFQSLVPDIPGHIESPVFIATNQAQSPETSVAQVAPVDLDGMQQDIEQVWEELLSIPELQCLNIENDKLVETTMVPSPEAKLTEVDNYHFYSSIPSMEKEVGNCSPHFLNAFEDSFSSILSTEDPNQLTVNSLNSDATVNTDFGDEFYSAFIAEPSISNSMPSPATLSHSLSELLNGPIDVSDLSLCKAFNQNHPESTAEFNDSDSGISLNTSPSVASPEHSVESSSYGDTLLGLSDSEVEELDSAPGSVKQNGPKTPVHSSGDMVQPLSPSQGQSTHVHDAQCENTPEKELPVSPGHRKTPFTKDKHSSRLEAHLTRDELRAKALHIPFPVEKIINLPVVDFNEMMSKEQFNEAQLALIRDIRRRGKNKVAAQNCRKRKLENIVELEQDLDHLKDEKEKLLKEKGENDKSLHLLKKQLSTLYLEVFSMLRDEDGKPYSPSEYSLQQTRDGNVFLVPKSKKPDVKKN
# Chain of Signal transducer and activator of transcription 3 (Homo sapiens) (P40763 whole entry, looked up): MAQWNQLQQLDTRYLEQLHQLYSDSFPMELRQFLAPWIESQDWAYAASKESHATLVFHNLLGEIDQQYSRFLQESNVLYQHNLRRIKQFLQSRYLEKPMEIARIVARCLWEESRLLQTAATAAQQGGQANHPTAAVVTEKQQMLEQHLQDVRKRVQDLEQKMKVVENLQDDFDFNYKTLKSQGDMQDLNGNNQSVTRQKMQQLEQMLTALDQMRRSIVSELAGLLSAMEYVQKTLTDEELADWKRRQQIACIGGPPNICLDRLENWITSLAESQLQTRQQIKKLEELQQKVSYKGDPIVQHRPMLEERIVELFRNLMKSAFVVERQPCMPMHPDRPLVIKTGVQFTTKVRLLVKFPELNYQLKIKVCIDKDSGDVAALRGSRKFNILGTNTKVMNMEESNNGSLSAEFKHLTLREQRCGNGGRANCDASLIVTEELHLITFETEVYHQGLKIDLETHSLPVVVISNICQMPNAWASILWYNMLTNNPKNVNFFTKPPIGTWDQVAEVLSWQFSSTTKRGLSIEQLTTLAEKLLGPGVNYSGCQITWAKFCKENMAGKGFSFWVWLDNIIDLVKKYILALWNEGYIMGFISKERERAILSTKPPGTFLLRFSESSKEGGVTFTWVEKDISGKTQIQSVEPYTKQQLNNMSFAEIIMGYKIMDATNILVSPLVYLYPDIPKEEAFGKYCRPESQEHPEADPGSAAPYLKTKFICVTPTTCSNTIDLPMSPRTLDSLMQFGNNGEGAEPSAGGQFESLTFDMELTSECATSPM
smiles,measurement,setting,value
O=C1NC(=O)C(c2ccccc2)(c2ccccc2)N1,outcome,[1],inactive
same,outcome,[2],inactive
same,outcome,[3],inactive
same,outcome,[4],inactive
same,outcome,[5],inactive
same,outcome,[6],inactive
same,outcome,[7],inactive
same,outcome,[8],inactive
same,outcome,[9],inactive
same,outcome,[10],inactive
same,outcome,[11],inactive
same,outcome,[12],inactive
same,outcome,[13],inactive
same,outcome,[14],inactive
same,AC50,[15],50 µM (active)
same,outcome,[16],inactive
same,outcome,[17],inactive
same,outcome,[18],inactive
same,outcome,[19],inactive
N[C@@H](Cc1c[nH]c2ccccc12)C(=O)O,outcome,[2],inactive
same,outcome,[3],inactive
same,outcome,[4],inactive
same,outcome,[5],inactive
same,outcome,[20],inactive
same,outcome,[6],inactive
same,outcome,[7],inactive
same,outcome,[8],inactive
same,outcome,[9],inactive
same,outcome,[10],inactive
same,outcome,[11],inactive
same,outcome,[12],inactive
same,outcome,[13],inactive
same,outcome,[14],inactive
same,outcome,[15],inactive
same,outcome,[16],inactive
same,outcome,[17],inactive
same,outcome,[18],inactive
same,outcome,[19],inactive
CCCCOC(=O)CCCCC(=O)OCCCC,outcome,[2],inactive
same,outcome,[3],inactive
same,outcome,[4],inactive
same,outcome,[5],inactive
same,outcome,[20],inactive
same,outcome,[6],inactive
same,outcome,[7],inactive
same,AC50,[8],243 nM (active)
same,outcome,[9],inactive
same,outcome,[10],inactive
same,outcome,[11],inactive
same,outcome,[12],inactive
same,outcome,[13],inactive
same,outcome,[14],inactive
same,outcome,[15],inactive
same,outcome,[16],inactive
same,outcome,[17],inactive
same,outcome,[18],inactive
same,outcome,[19],inactive
O=C1CCCCC1,outcome,[2],inactive
same,outcome,[3],inactive
same,outcome,[4],inactive
same,outcome,[5],inactive
same,outcome,[20],inactive
same,outcome,[6],inactive
same,outcome,[7],inactive
same,outcome,[8],inactive
same,outcome,[9],inactive
same,outcome,[10],inactive
same,outcome,[11],inactive
same,outcome,[12],inactive
same,outcome,[13],inactive
same,outcome,[14],inactive
same,outcome,[15],inactive
same,outcome,[16],inactive
same,outcome,[18],inactive
same,AC50,[19],53.8 nM (active)
